# Assay outcomes from PubChem BioAssay.
# This is one part of a sample in which hits are shown more often than they occur.
# APE1 inh: blocks human APE1 abasic DNA cleavage; recombinant APE1, TAMRA/BHQ-2 abasic DNA cleavage fluorescence; Potency, µM (doses to about 65.8 µM), for the others: at the top dose activity change, negative = inhibition, usual class: inhibitors; actives 0.35% (n = 350,000); AID 2517;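 also: plate controls were vehicle for no effect and reference inhibitor for full effect; nearly all actives have a fitted effect of over 55% in size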
#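 Step 1: APE1 (0.75 nM) with compound, 15 min RT. Step 2: add 50 nM fluorophore/quencher THF duplex. Step 3: three fluorescence reads 60 s apart (525/598 nm); read 3 minus read 1 = reaction progress.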
# RECQ1 inh: blocks DNA unwinding by human RECQ1; P46063; RECQ1 DNA unwinding, red fluorescence kinetic read; Potency, µM (doses to about 57.3 µM), inactives show at the top dose activity, negative = inhibition, most hits filed as inhibitors; actives 0.54% (n = 240,000); AID 2549;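 also: plate controls were vehicle for no effect and no enzyme for full effect; nearly all actives have a fitted effect of over 30% in size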
#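 RECQ1T1 50 nM; forked duplex (20 bp + 30-nt ss tails) 200 nM, ATP 2 mM final; pH 8.0, 2 mM MgCl2, 2.5 ug/ml poly(dI-dC); 15 min compound preincubation; discontinuous kinetic read over 2 h at RT.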
# JMJD2E inh: blocks human JMJD2E demethylase activity. B2RXH2. JMJD2E catalytic domain, FDH-coupled NADH fluorescence (FDH is formaldehyde dehydrogenase). Potency, µM (doses to about 57.1 µM), for the others: at the highest dose activity change, negative = inhibition, most hits filed as inhibitors. actives 1.6% (n = 230,000). AID 2147; active = well fitted inhibition curve with a large enough effect, not every such curve was filed as active; inconclusive = small, poorly fitted or top-dose-only effect, or another doubt; inactive = no such curve, though single readings can be large or run the other way;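 also: 0% = wells with enzyme and -100% = buffer wells without enzyme; nearly all actives have a fitted effect of over 50% in size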
# BLM inh: inhibitors of human Bloom syndrome helicase BLM; P54132; AID 2528; recombinant BLM DNA unwinding, fluorescence dequenching; Potency, µM (highest dose often 56.1 µM), for the others: at the highest dose activity change, negative = inhibition, usual class: inhibitors; actives 0.2% (n = 350,000);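 also: plate controls were vehicle for no effect and no enzyme for full effect; nearly all actives have a fitted effect of over 35% in size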
# L3MBTL1 block: blocks human L3MBTL1; Potency, µM (top dose mostly 57.1 µM), for the others: at the top dose activity, negative = inhibition, usual class: inhibitors; AID 485360; actives 0.66% (n = 230,000); Q9Y468; AlphaScreen L3MBTL1–H3K9me1 peptide binding; also: nearly all actives have a fitted effect of over 60% in size
#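 L3MBTL1 (50 nM) pre-complexed 30 min with biotinylated H3(1-15)K9me1 peptide (75 nM), then compounds added for 30 min at room temperature; AlphaScreen streptavidin donor/nickel chelate acceptor beads (10 ug/mL final) read after 30 min dark incubation.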
# * hit, by the source's call; i = inactive; ? = inconclusive; . = no result shown; ! = repeats disagree; [ ] = dose if it differs, or a comment. Unless noted, calls follow the shape of the dose curve; as a rule, active = well fitted curve in the direction sought with a large enough effect; inconclusive = small, poorly fitted or top-dose-only effect, or another doubt; inactive = no such curve, though single readings can be large; an effect the other way counts as inactive or inconclusive. Unless noted, % is scaled to controls: 0 for no effect and ±100 for the full control effect; potency is read from the fitted curve at half-maximal effect.
SMILES,APE1 inh,RECQ1 inh,JMJD2E inh,BLM inh,L3MBTL1 block
CCN1/C(=C\C=C\C2=[N+](CC)c3ccccc3C2(C)C)C(C)(C)c2ccccc21,31.6µM*,28.2µM*,-10.5%,7.94µM*,.
CN1CC[C@@]2(CCCN(C(=O)c3ccco3)C2)C1,1.9%,i,.,4.0%,.
CCN(CC)c1ccc(/C=C2/C(=O)NC(=O)N(Cc3ccco3)C2=O)cc1,?,31.6µM*,-25.5%,-1.3%,?
CCCCC/C=C\C/C=C\C/C=C\C/C=C\CCCC(=O)O,?,2.24µM*!,28.2µM*!,?,?
COc1ccc(CN2C(=O)NC(=O)/C(=C/c3ccc([N+](=O)[O-])s3)C2=O)cc1,?,31.6µM*,25.1µM*,-21.8%,28.2µM*
CC(C)=CCCC1(C)C=Cc2c(O)c3c(c(CC=C(C)C)c2O1)OC12C(=CC4CC1C(C)(C)OC2(C/C=C(/C)C(=O)O)C4=O)C3=O (stereo not drawn),1.2%,i,?,28.2µM*,.
COc1ccc(-n2c(O)c(/C=C/C=Nc3ccccc3)c(=O)[nH]c2=O)cc1,10.6%,?,-20.8%,28.2µM*,-6.4%
C=C(CC1(CNP(=O)(c2ccccc2)c2ccccc2)CC1)c1ccccc1,1.4%,-1.6%,13.6%,-6.4%,.
COc1ccc(CN2C(=O)NC(=O)/C(=C\c3cc(OC)c(OC)c(OC)c3)C2=O)cc1,7.1%,-17.1%,9.1%,-4.3%,.
COc1ccc(N2C(=O)/C(=C/C=C/c3ccccc3[N+](=O)[O-])C(=O)NC2=S)cc1,14.6%,35.5µM*,?,28.2µM*,.
CC(C)(C)C(=O)O[C@H]1CC[C@@]2(C)C(=CC(=O)C3C2CC[C@]2(C)C(=O)[C@H](O)CC32)C1 (stereo partly drawn),51.3%,.,.,.,0.4%
CC(=O)O[C@H]1C(=O)[C@@]2(C)C([C@H](OC(=O)c3ccccc3)[C@]3(O)C[C@H](OC(=O)[C@H](O)[C@@H](NC(=O)c4ccccc4)c4ccccc4)C(C)=C1C3(C)C)[C@]1(OC(C)=O)CO[C@@H]1C[C@@H]2OC(=O)[C@H](C)NC(=O)c1ccc(-c2c3ccc(=O)cc-3oc3cc(O)ccc23)c(C(=O)O)c1 (stereo partly drawn),3.16µM*,3.16µM*,.,3.16µM*,.
CC(=O)/C=C/c1ccccc1,-0.5%,-19.7%,.,.,-11.0%
O=P(O)(O)Oc1ccccc1P(=O)(c1ccccc1)c1ccccc1,-7.1%,.,.,1.9%,.
O=C1NC(=S)N(Cc2ccco2)C(=O)/C1=C\c1cccs1,3.55µM*,7.08µM*,14.1µM*,28.2µM*,.
CN(C)c1ccc(/C=C2/C(=O)NC(=O)N(Cc3ccco3)C2=O)cc1,28.2µM*,?,-29.7%,-5.8%,?
COc1cccc(N2C(=O)NC(=O)/C(=C/c3ccc([N+](=O)[O-])s3)C2=O)c1,?,?,25.1µM*,-1.2%,.
COc1ccc(N2C(=O)NC(=O)/C(=C/c3ccc([N+](=O)[O-])s3)C2=O)cc1,?,?,20µM*,-2.9%,.
CN1CC=C(c2c[nH]c3ccccc23)CC1,-8.2%,18.2%,?,30.6%,31.6µM*
COc1ccc(CN2CCN(Cc3ccccc3)CC2)c(OC)c1,?,-13.8%,-4.1%,-4.2%,-0.8%
CCN(CC)c1ccc(N=Cc2c(O)n(-c3ccccc3)c(=O)[nH]c2=O)cc1,0.5%,13.5%,7.94µM*,-15.7%,.
CC(C)=CCCC1(C)C=Cc2c(O)c3c(c(CC=C(C)C)c2O1)OC12C(=CC4CC1C(C)(C)OC2(C/C=C(/C)C(=O)O)C4O)C3=O (stereo not drawn),1.1%,-11.3%,-19.6%,22.4µM*,.
N[C@@H](Cn1oc(=O)[nH]c1=O)C(=O)O,?,-11.3%,20µM*,1.5%,.
CCOc1ccc(-n2c(O)c(C=Nc3ccc(N(CC)CC)cc3)c(=O)[nH]c2=O)cc1,-1.4%,0.3%,-5.6%,-4.6%,.
COC(=O)C1=Nc2ccccc2/C1=C\c1c(O)n(-c2ccc(OC)cc2)c(=O)[nH]c1=O,-4.0%,-19.4%,17.8µM*,-1.5%,-3.8%
COC(=O)C1=C(c2ccc3ccccc3c2)C[C@@H]2CC[C@H]1N2C(=O)NCc1ccc(F)cc1,-11.3%,.,.,.,-4.2%
C=CCN1C(=O)/C(=C/c2cccs2)C(=O)NC1=S,2.7%,-14.6%,-4.4%,0.0%,?
CN1CCN(c2cn[nH]c(=O)c2Cl)CC1,-1.1%,i,-16.0%,-8.7%,-3.4%
Cn1c(O)c(C(c2ccncc2)c2c(O)n(C)c(=S)n(C)c2=O)c(=O)n(C)c1=S,-6.2%,i,-2.1%,-0.9%,.
NC(=O)CI,-0.4%,?,31.6µM*,.,.
